# Measurements: publication PMC4336329 (PLoS ONE, 2015)
# Out of some 310,000 compounds screened, about 14,000 (4.5%) showed an effect of 50% or more. The effect is printed as a negative number. The full list was thinned out, with strong results kept by preference.
# Target: human ether-à-go-go-related gene (hERG) potassium channel (human, UniProt Q12809)
# Assay: primary screen, population patch clamp on CHO cells stably expressing hERG; higher = less effect of the substance
# 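Also: peak tail current of the secondary pulse compared with the same well before compound.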
# Sequence of human ether-à-go-go-related gene (hERG) potassium channel (Q12809 whole entry, looked up): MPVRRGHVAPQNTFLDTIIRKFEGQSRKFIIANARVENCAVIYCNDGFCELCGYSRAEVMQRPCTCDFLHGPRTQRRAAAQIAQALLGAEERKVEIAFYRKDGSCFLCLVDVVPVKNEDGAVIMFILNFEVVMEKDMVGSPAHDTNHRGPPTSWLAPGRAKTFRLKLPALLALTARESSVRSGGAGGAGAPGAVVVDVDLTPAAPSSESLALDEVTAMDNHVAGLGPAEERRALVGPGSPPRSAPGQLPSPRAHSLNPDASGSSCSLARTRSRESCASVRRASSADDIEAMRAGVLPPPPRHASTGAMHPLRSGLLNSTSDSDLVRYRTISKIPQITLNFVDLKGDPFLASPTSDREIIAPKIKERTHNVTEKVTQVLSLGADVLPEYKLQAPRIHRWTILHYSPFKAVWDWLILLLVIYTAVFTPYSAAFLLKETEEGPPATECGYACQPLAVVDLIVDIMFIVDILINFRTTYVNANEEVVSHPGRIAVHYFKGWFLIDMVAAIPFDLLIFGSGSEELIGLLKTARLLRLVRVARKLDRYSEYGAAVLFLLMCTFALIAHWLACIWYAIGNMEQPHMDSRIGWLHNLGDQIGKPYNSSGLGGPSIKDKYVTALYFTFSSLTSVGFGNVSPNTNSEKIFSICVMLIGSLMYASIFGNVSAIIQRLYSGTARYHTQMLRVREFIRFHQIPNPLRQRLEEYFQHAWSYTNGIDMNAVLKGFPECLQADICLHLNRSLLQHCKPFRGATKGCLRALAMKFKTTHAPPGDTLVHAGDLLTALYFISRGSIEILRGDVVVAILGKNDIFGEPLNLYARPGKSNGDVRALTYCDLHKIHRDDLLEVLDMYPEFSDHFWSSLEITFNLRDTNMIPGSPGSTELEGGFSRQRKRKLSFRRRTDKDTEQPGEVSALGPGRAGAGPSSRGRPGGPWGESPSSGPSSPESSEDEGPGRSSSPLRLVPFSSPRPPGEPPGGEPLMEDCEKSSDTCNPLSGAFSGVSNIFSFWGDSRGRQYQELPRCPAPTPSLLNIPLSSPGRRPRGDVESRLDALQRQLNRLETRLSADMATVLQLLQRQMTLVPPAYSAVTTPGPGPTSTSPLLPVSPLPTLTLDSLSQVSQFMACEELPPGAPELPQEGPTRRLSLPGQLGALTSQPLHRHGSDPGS
row,SMILES,"hERG current change (%, negative = inhibition) at 10uM [%]"
1,CCC(CC)c1nnc(NC(=O)c2cc(-c3ccccc3)nc3ccccc23)s1,9.31
2,O=C(CN1N=C(c2ccc(Cl)cc2)CCC1=O)NCCN1CCc2ccccc2C1,-51.4
3,COc1ccc(N(C(=O)c2ccc3c(c2)OCO3)C2C=CS(=O)(=O)C2)c(OC)c1 (stereo not shown),-22.3
4,NC(=O)CCn1c(C(=O)c2ccc(Cl)cc2)c2ccccc2[n+]1[O-],-23.7
5,Cc1cc([N+](=O)[O-])ccc1NC(=O)CN1CCN(Cc2ccccc2)CC1,-73.9
6,CCCCCc1c(O)c2ccccc2[nH]c1=O,7.97
7,O=C(Nc1ccccn1)C1CCCN(c2ncnc3c2nc2n3CCCCC2)C1 (stereo not shown),-34.8
8,Nc1cncc(C(=O)O)c1 [26671297],4.06
9,CN(C)/C=C/C(=O)c1ccc2noc(-c3ccc(F)cc3)c2c1,-9.41
10,O=C(CN1CCOCC1)Nc1cccc(C(=O)Nc2cccc(C(F)(F)F)c2)c1,-40.1
11,CC(CN1CCCCC1)OC(=O)/C=C/c1ccccc1.Cl (stereo not shown),-71
12,CCOCCCn1c(=NC(=O)c2cccs2)c(C#N)cc2c(=O)n3ccccc3nc21,-76.9
13,COCCCNC(=O)c1ccc(NS(C)(=O)=O)cc1,-2.85
14,CC(C)Sc1nc2c([nH]1)c(=N)ncn2Cc1ccccc1,-5.52
15,C=CCNC(=O)/C(=C\c1ccc2c(c1)OCO2)NC(=O)c1ccc(Br)cc1,-30
16,CCOc1ccc(N(CC(=O)NC(C)(C)C)C(=O)c2ccco2)cc1,-1.84
17,Cl.O.O=C1C2CCCCN2C(=O)N1CCCCN1CCN(c2ccccc2Oc2ccccc2)CC1 (stereo not shown),-55.7
18,Cc1nc2sc3c(c2c2nnc(SCC(=O)NCc4ccco4)n12)CCCC3,-28.2
19,O=C(Nc1ccc2c(c1)OCO2)c1cnn2c1NC(c1ccco1)CC2C(F)(F)F (stereo not shown),-4.57
20,COC(=O)COc1ccc2c(=O)c(Oc3ccccc3Br)coc2c1,14
21,Cc1ccc(S(=O)(=O)N2CCN3CCCC3C2)cc1 (stereo not shown),-6.76
22,O=C(NC1CCN(Cc2ccccc2)CC1)C1CCN(S(=O)(=O)c2ccc(Cl)cc2)CC1,-73.2
23,O=C(Nc1ccnn1C1CCN(C2CCC2)CC1)c1ccccc1,-0.539

row,SMILES,"hERG current change (%, negative = inhibition) at 10uM [%]"
1,COc1ccc(CCNC(=O)C(=O)Nc2ccc3nc4n(c(=O)c3c2)CCCCC4)cc1OC,-27.3
2,COCCCNC(=S)Nc1ccc(C)cc1[N+](=O)[O-],1.51
3,CNCc1c(OCc2ccccc2F)ccc2ccccc12.Cl,-63.5
4,Cc1nc2sccn2c(=O)c1S(=O)(=O)N1CCN(c2cccc(Cl)c2)CC1,-0.478
5,CC(=O)c1ccc(NC(=O)Nc2ccccc2)cc1,-2.03
6,CC(C)[C@H]1CN=C2N(C[C@H](C)NC(=O)CCC3CCCCC3)[C@H](Cc3ccc(O)cc3)CN21,-59.7
7,CC(C)OC(=O)CSc1nnc(CNc2ccc(Cl)cc2)n1Cc1ccccc1,-33
8,O=C(Nc1nc2ccccc2[nH]1)c1ccc(Cl)c([N+](=O)[O-])c1,0.857
9,COc1ccc(CNC(=O)CCC(=O)N2CCN(S(=O)(=O)c3ccc(Cl)cc3)CC2)cc1,22.3
10,Cc1nc2ccccc2c(=O)n1-c1ccc(NS(=O)(=O)c2ccccc2)cc1,-26.5
11,O=C(NCCCn1ccnc1)c1cc(-c2ccncc2)nc2ccccc12,-56.3
12,CN(C)CCCN(Cc1ccccc1)C(=S)Nc1ccc(OC(F)F)cc1,-70.3
13,O=C(CNC(=O)c1ccco1)Nc1ccncc1,-5.14
14,O=C(NCCCCC(NC(=O)c1ccc([N+](=O)[O-])cc1)C(=O)O)c1ccc([N+](=O)[O-])cc1 (stereo not shown),-44.7
15,COc1ccc(CCNS(=O)(=O)c2ccc(-n3cnnn3)cc2)cc1OC,-26
16,CCOc1ccc(-n2nnnc2-c2nc3ccccc3s2)cc1,11.9
17,Cc1cccn2c(=O)c3cc(C(=O)NCCCn4ccnc4)n(C)c3nc12,-11
18,Cc1ccc(Sc2c(C)nn(C(=O)C3CC3)c2C)cc1,11.6
19,Cc1ccc(OCc2cc(C(=O)N3CC4C[C@@H]5CC3C[C@H](C4)C5)no2)cc1C,15.7
20,CCCNC(=O)NCc1ccc(N2CCCC2=O)cc1,8.43
21,COc1ccc(S(=O)(=O)N2CCC(C(=O)NCCCc3ccccc3)CC2)cc1,-35.9
22,CCNS(=O)(=O)c1ccc(CCC(=O)N2CCN(c3cccc(Cl)c3)CC2)cc1,-32.7
23,COc1ccccc1NS(=O)(=O)c1cccc(C(=O)N2CCN(Cc3ccc4c(c3)OCO4)CC2)c1,-61.4

row,SMILES,"hERG current change (%, negative = inhibition) at 10uM [%]"
1,O=S(=O)(N/N=C/c1ccc(F)cc1)c1ccccc1,6.88
2,COc1ccc(S(=O)(=O)N(C)c2ccc(C(=O)N3CCOCC3)cc2)cc1,-6.62
3,O=C(Nc1ccc(CN2CCCCC2)cc1)c1ccc(Br)o1,-33
4,COc1ccc(-c2[nH]ncc2CN2CCCC(C(=O)c3ccc(OC)cc3OC)C2)cc1 (stereo not shown),-65
5,CCCNC(=O)C(Cc1cccc(C#N)c1)NC(=O)c1ccc(C#N)cc1 (stereo not shown),-55.9
6,CC(=O)Nc1ccc(S(=O)(=O)N(C)CC(=O)OCC(=O)N(C)C2CCS(=O)(=O)C2)cc1 (stereo not shown),18.8
7,Cn1c(O)c(N=Nc2nc(-c3ccccc3)cs2)c2ccccc21,-6.78
8,O=C1C=C(O)c2cccc3cccc1c23,28.3
9,NC(=S)Nc1cccc2cnccc12,1.4
10,CN(C1CCCCC1)S(=O)(=O)c1ccc2c(c1)c(=O)c(C(=O)NCCCN1CCCC1)cn2C,-25.6
11,C/C(=N\NC(=O)c1cccc(S(=O)(=O)N2CCCC2)c1)c1ccco1,14.1
12,CC(CCc1ccc(O)cc1)NC(c1ccccc1)c1ccc(Cl)cc1 (stereo not shown),-14.3
13,c1ccc(CSc2nc3ccccc3[nH]2)cc1,17.6
14,O=C(O)c1ccccc1C(=O)NCCCn1ccnc1,18.4
15,Br.C/C(CC1CC(COCC(C)C)OC1=O)=N\Nc1nc(-c2ccccc2)cs1 (stereo not shown),-15.5
16,Cc1ccc(C(CNS(=O)(=O)c2ccc(C)cc2)N2CCN(C)CC2)cc1 (stereo not shown),-62.8
17,N=c1c(C(=O)NC2CCCCC2)cc2c(=O)n3ccccc3nc2n1Cc1ccc(F)cc1,-77
18,COC(=O)c1cccc(NC(=O)CCNC(=O)c2ccc([N+](=O)[O-])cc2)c1,-48
19,Cc1cccc(N2CCN(C(=S)NCCc3ccccc3)CC2)c1C,-5.03
20,Cc1ccc(C(=O)Nc2cc(C(C)C)c(O)c(C(C)C)c2)cc1,-4.12
21,Cc1ccc(S(=O)(=O)N2[C@@H](c3cccc(Cl)c3)C(C(=O)O)=CC[C@H]2c2cccc(Cl)c2)cc1,3.05
22,COC(=O)c1cn(S(=O)(=O)c2ccccc2)c2ccccc12,13
23,O=C(CSCc1ccccc1)N=Nc1c(O)[nH]c2ccccc12,-19.1

row,SMILES,"hERG current change (%, negative = inhibition) at 10uM [%]"
1,Clc1ccc(Cn2ncc3c(NCc4cccnc4)ncnc32)cc1,-51.2
2,O=C(COC(=O)C(Cc1ccccc1)NC(=O)c1ccccc1)c1ccccc1 (stereo not shown),-1.84
3,CCSc1nnc(NC(=O)Cc2ccccc2OC)s1,13
4,COc1cc(Cl)ccc1NC(=S)N(CCN(C)C)C(C)c1ccncc1 (stereo not shown),-39.2
5,CCOC(=O)c1[nH]c2ccc(F)cc2c1NC(=O)CN1CCc2cc(OC)c(OC)cc2C1,-0.0862
6,CCc1nnc(NC(=O)C(NC(=O)c2ccccc2Cl)C(C)C)s1 (stereo not shown),0.192
7,Cc1nc(C(=O)Nc2ccc(F)cc2)nn1-c1ccc([N+](=O)[O-])cc1,-67.4
8,CC(=O)N=c1c(C#N)cc2c(=O)n3ccccc3nc2n1CCCOC(C)C,-13.6
9,COC(=O)[C@@]1(Cc2ccc(OC)cc2)[C@H]2c3cc(C(=O)N4CCCC4)n(Cc4c(CO)[nH]cc(C)c4=O)c3C[C@H]2CN1C(=O)c1ccccc1,3.94
10,CCOC(=O)/C(C#N)=C/c1cccc([N+](=O)[O-])c1,25
11,Cc1onc(-c2ccccc2)c1C(=O)Nc1sccc1C#N,7.27
12,OC1(c2ccc3c(c2)OCO3)CCN(Cc2ccc(F)cc2)CC1,-51.4
13,C/C(=N/NC(=O)CN1CCN(S(=O)(=O)c2ccc(C)cc2)CC1)c1ccco1,-53.7
14,COc1ccnc2c1c(=O)n(Cc1ccc(F)cc1)c(=O)n2C,-6.22
15,O=C1CCN(Cc2nnnn2CC2CCCO2)c2ccccc2N1 (stereo not shown),2.18
16,N#CCc1nn(-c2ccccc2)c(N)c1C#N,5.46
17,O=C(c1ccc(S(=O)(=O)c2ccccc2Cl)c([N+](=O)[O-])c1)N1CCCCCC1,-11
18,CC(CN1CCOCC1)OC(=O)C(C)(c1ccccc1)c1ccccc1 (stereo not shown),-8.05
19,O=C(NCC(c1cccnc1)N1CCN(c2ccc(F)cc2)CC1)c1ccc2c(c1)OCO2 (stereo not shown),-65.3
20,CCOc1ccc2nc(NCCCNC(=O)c3cc(OC)c(OC)c(OC)c3)c(C#N)cc2c1,-51.3
21,CCCCOC(=O)Nc1ccc(S(=O)(=O)Nc2ccc([N+](=O)[O-])cc2)cc1,9.83
22,COC(=O)C1=C(c2ccc(F)cc2F)C[C@@H]2CC[C@H]1N2C(=O)NCCOc1ccccc1,-23.5
